KB-V1 MDR tox – KB-V1 MDR subline cytotoxicity; KB-V1 MDR cells viability, CellTiter-Glo, 72 h; Potency, µM (series often up to 46.1 µM), usual class: cytotoxic; 400,000 compounds, 3.4% hits; AID 1347076; also: nearly all actives have a fitted effect of over 60% in size
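Compound-treated KB-V1 multidrug-resistant cells, 72 h, 37 degrees C; viability by CellTiter-Glo. Fitted qHTS curves give the values.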
IL1B secr inh – inhibitors of inflammasome signaling (IL-1 beta secretion); 360,000 compounds, 4.7% hits; activity change, % at 57.5 µM; AID 743279; THP-1 LPS/ATP IL-1B secretion, AlphaLISA, 16 h; hits give low values; in the data active = activity change below about -50%; inconclusive = mostly about -30% to -49%
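THP-1 cells pretreated 1 hr with compounds (up to 57.5 uM final), then stimulated with LPS (250 ng/mL final) plus ATP (1.25 mM final); secreted IL-1B measured by AlphaLISA after 16 hr, decreased signal indicating inhibition.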
KB-3-1 cytotox – KB-3-1 parental cell cytotoxicity; KB-3-1 viability, CellTiter-Glo ATP luminescence, 72 h; Potency, µM (highest dose often 46.1 µM), usual class: cytotoxic; 400,000 compounds, 1.4% hits; AID 1347075; also: nearly all actives have a fitted effect of over 60% in size
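Using CellTiter-Glo luminescence, growth of non-resistant KB-3-1 adenocarcinoma cells is assessed 72 h after pin-tool compound addition at 37 °C. Normalized responses across the concentration series yield fitted curves.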
SW480 rerep – induces DNA re-replication in SW480 colon adenocarcinoma cells | SW480 DNA re-replication, Hoechst DNA content imaging, 48 h | Potency, µM (series often up to 46.1 µM), hits mostly activators | 340,000 compounds, 1.8% hits | AID 624297; also: nearly all actives have a fitted effect of over 55% in size
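DNA re-replication was detected as more nuclei of elevated Hoechst intensity after 48 hr exposure to compound (23 nL pinned per well of 250 cells).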
MCF10A rereplic – induces DNA re-replication in MCF 10a normal breast cells; MCF 10A DNA re-replication, Hoechst nuclear intensity, 48 h; Potency, µM (top dose mostly 46.1 µM), usual class: activators; 350,000 compounds, 2.9% hits; AID 624296; also: nearly all actives have a fitted effect of over 50% in size
Large screens that a line does not name were inactive. This is a sample that favours compounds with a hit; in the whole collection about 9.9% have one here. Unless noted, calls follow the shape of the dose curve; as a rule, active = well fitted curve in the direction sought with a large enough effect; inconclusive = small, poorly fitted or top-dose-only effect, or another doubt; inactive = no such curve, though single readings can be large; an effect the other way counts as inactive or inconclusive.

COc1ccc(/C=C/C(=O)OCC(=O)NCc2ccccc2)cc1OC	KB-3-1 cytotox inconclusive, MCF10A rereplic 23µM
COc1ccc(-c2cnc(C(O)c3ccc(C(C)(C)C)cc3)[nH]2)cc1 (stereo unspecified)	KB-V1 MDR tox inconclusive (no result: SW480 rerep, MCF10A rereplic)
Cc1nn(-c2ccccc2)c(Cl)c1C(=O)Nc1nnc(C2CCCC2)s1	MCF10A rereplic inconclusive
COC(=O)c1c(C)n(-c2ccc(C)cc2)c2ccc(O)cc12	KB-V1 MDR tox inconclusive, KB-3-1 cytotox inconclusive, SW480 rerep inconclusive, MCF10A rereplic inconclusive
Cc1ccc(NC(=O)CN2C(=O)NC(C)(C3CC3)C2=O)cc1S(=O)(=O)N1CCCCC1 (stereo unspecified)	none
CCn1c(O)c(C2=c3ccccc3=NC2=O)c2cc(Br)ccc21	IL1B secr inh -64, SW480 rerep inconclusive, MCF10A rereplic 16µM
COc1cccc(-c2ccc(NC(=O)C3CCCN(Cc4cccc(C)n4)C3)cc2)c1 (stereo unspecified)	none (no result: SW480 rerep, MCF10A rereplic)
CCC(C)Sc1ccc([C@@H]2[C@@H]3C(=O)N(CC)C(=O)[C@@H]3[C@]3(C(=O)OC)CCCCN23)cc1 (stereo partly specified)	KB-V1 MDR tox inconclusive, KB-3-1 cytotox inconclusive
CCOc1ccc2ccccc2c1/C=N/NC(=O)CNC(=O)Cc1ccccc1	MCF10A rereplic inconclusive
CN1CCN(C(c2ccc(Br)cc2)c2cc(Cl)c3cccnc3c2O)CC1 (stereo unspecified)	IL1B secr inh -105.8, KB-3-1 cytotox inconclusive, SW480 rerep inconclusive, MCF10A rereplic inconclusive
O=C(NCc1ccccc1)c1cc(C2CCCN(S(=O)(=O)c3cccs3)C2)on1 (stereo unspecified)	IL1B secr inh -58.7 (no result: SW480 rerep, MCF10A rereplic)
Oc1ccc(C=NNc2ccccn2)c(O)c1	KB-3-1 cytotox inconclusive, SW480 rerep inconclusive, MCF10A rereplic 16µM
COc1ccc(NC(=O)CCc2nc3c(C)nn(-c4ccc(C)cc4)c3n(C)c2=O)c(OC)c1	none (no result: IL1B secr inh, SW480 rerep, MCF10A rereplic)
CN(CC(=O)NC(=O)NC1CCCCC1)CC(=O)Nc1ccc(OC(F)(F)F)cc1	IL1B secr inh -70
COc1ccc(NS(=O)(=O)c2ccc3c(c2)CCCN3C(=O)C2CCC2)cc1OC	KB-V1 MDR tox inconclusive, KB-3-1 cytotox 2.59µM (no result: IL1B secr inh, SW480 rerep, MCF10A rereplic)
Cc1ccc(NC(=O)Cc2nc(COC(=O)c3c(F)cccc3Cl)cs2)cc1	IL1B secr inh -59
Cc1ccc(S(=O)(=O)N2CCN(C(=O)CNC(=O)c3ccc(Br)o3)CC2)cc1	none
CCOC(=O)C1=C(COC(=O)CCOc2ccc(C)cc2)NC(=O)NC1C (stereo unspecified)	IL1B secr inh inconclusive, SW480 rerep inconclusive, MCF10A rereplic 18.4µM
O=C(c1ccc(S(=O)(=O)Cc2cc(F)ccc2F)c([N+](=O)[O-])c1)N1CCCC1	IL1B secr inh -108, MCF10A rereplic inconclusive
COc1cccc(-c2cc(C(F)(F)F)nc(N3CCN(c4ccccc4)CC3)n2)c1	KB-V1 MDR tox 16.4µM, KB-3-1 cytotox inconclusive, MCF10A rereplic inconclusive
Cc1ccc(S(=O)(=O)N(C)/N=C2/C(=O)N(CC(=O)O)c3ccccc32)cc1	none
COc1ccc(Cn2c(C(=O)O)c(CNCc3ccc(C)o3)c3ccc(OC)cc32)cc1	KB-3-1 cytotox 8.2µM (no result: IL1B secr inh, SW480 rerep, MCF10A rereplic)
O=C(NCCOc1nc(N2CCOCC2)nc(N2CCOCC2)n1)Nc1ccccc1	none
O=C(c1cc([N+](=O)[O-])ccc1N1CCCCC1)N1CCc2ccccc21	KB-V1 MDR tox 5.8µM, KB-3-1 cytotox 5.8µM, SW480 rerep 6.51µM, MCF10A rereplic 3.66µM
N/C(=N\N=Cc1ccc2c(c1)OCO2)NN=Cc1ccc2c(c1)OCO2	KB-V1 MDR tox inconclusive, IL1B secr inh -98.5, KB-3-1 cytotox inconclusive, SW480 rerep inconclusive, MCF10A rereplic 23.1µM
Cc1cc(C(=O)CN2C(=O)C(=O)N(Cc3ccccc3)C2=O)c(C)n1-c1ccccc1F	MCF10A rereplic inconclusive
CC(NC(=O)COc1ccc(Br)cc1)C1CCCO1 (stereo unspecified)	SW480 rerep inconclusive
Cc1noc(C)c1/C=N/Nc1ccccn1	IL1B secr inh -70
Cc1ccc(C)c(Nc2nc(-c3cccnc3)cs2)c1	IL1B secr inh -81
Cc1c(C(=O)NCc2cccnc2)oc2ccc(S(=O)(=O)N3CCCCCC3)cc12	KB-V1 MDR tox 5.2µM, KB-3-1 cytotox inconclusive
Cc1nc2ccccc2n1CCc1nc2c3ccccc3nc(SCc3ccc(C#N)cc3)n2n1	none (no result: IL1B secr inh, SW480 rerep, MCF10A rereplic)
COc1ccc(NC(=O)c2ccccn2)cc1OC	none
CN=c1scc(-c2ccc(F)cc2)n1/N=C/c1ccc(O)c(O)c1	KB-3-1 cytotox inconclusive, SW480 rerep 15µM, MCF10A rereplic inconclusive
N#C/C(=C\c1ccco1)Sc1nc2ccccc2s1	IL1B secr inh -66, SW480 rerep inconclusive, MCF10A rereplic inconclusive
C=CCNc1nc(NCCOc2ccccc2Cl)c2sc(-c3ccccc3)cc2n1	KB-V1 MDR tox inconclusive, IL1B secr inh -110.9, KB-3-1 cytotox inconclusive (no result: SW480 rerep, MCF10A rereplic)
C[C@H](CO)N1C[C@H](C)[C@@H](CN(C)Cc2ccc(Cl)c(Cl)c2)Oc2c(NC(=O)CCC(F)(F)F)cccc2C1=O	IL1B secr inh -69.5, KB-3-1 cytotox inconclusive, MCF10A rereplic inconclusive

Bioassay records: PubChem, National Center for Advancing Translational Sciences (NCATS)
